# Test results published in PMC7826789 (International Journal of Molecular Sciences, 2021).
structure (smiles),measurement,setting,value
CCn1c(-c2nonc2N)nc2cncc(C(=O)N3CC[C@H](N)C3)c21.Cl [SB-772077-B],Kinases covered,PIM1,PIM1
O=C1Nc2ccc(I)cc2C1=Cc1cc(Br)c(O)c(Br)c1 [GW305074X],Kinases covered,PIM2,PIM2
NCC1CNC(=O)c2cc3ccc(C(=O)Nc4cccnc4)cc3n2C1 (stereo not shown) [BI00614644],Kinases covered,PIM3,PIM3
Nc1nccc(-c2c(-c3ccc(F)cc3)ncn2C2CCN(Cc3ccccc3)CC2)n1 [SB-219980],Kinases covered,PIP4K2C,PIP4K2C
O=C(c1ccc(-c2cc(-c3c[nH]nc3-c3ccccn3)ccn2)cc1)N1CCCC1 [GW792479],Kinases covered,PIP4K2C,PIP4K2C
CCCc1cc(N2CCCN(C)CC2)nc2sc3c(N)ncnc3c12 [BI00604564],Kinases covered,PIP5K1C,PIP5K1C
CC(C)N1CC(=O)N(C)c2cnc(Nc3cccc(S(=O)(=O)CCN4CCOCC4)c3)nc21 [BI00009348],Kinases covered,PIP5K1C,PIP5K1C
same,Kinases covered,PIP5K2C,PIP5K2C
Cc1cc(NC(=O)c2cccc(NC(=O)/C=C/CN(C)C)c2)ccc1Nc1nccc(-c2cccnc2)n1 [JNK-IN-7],Kinases covered,PIP5K2C,PIP5K2C
C[C@@H](Oc1cc(-n2cnc3ccc(CN4CCN(C)CC4)cc32)sc1C(N)=O)c1ccccc1C(F)(F)F [GSK461364],Kinases covered,PLK1,PLK1
COc1cc2ncn(-c3cc(OCC4CCCO4)c(C(N)=O)s3)c2cc1OC (stereo not shown) [GSK204607],Kinases covered,PLK1,PLK1
same,Kinases covered,PLK2,PLK2
same,Kinases covered,PLK3,PLK3
COc1cc2ncn(-c3cc(OCc4ccncc4)c(C(N)=O)s3)c2cc1OC [GSK336313],Kinases covered,PLK2,PLK2
CCn1c(-c2nonc2N)nc2cncc(CNC3CCNCC3)c21 [SB-747651A],Kinases covered,PRK2,PRK2
COc1cc(Nc2cnc(C#N)c(O[C@H](C)CN(C)C)n2)ncc1-c1cnn(C)c1 [CCT244747],Kinases covered,PRKAA1,PRKAA1
NCC1CCC(CNc2nc(NCc3ccccc3OC(F)(F)F)ncc2[N+](=O)[O-])CC1 (stereo not shown) [BIRZ0518XX],Kinases covered,PRKCD,PRKCD
same,Kinases covered,PRKCE,PRKCE
same,Kinases covered,PRKCQ,PRKCQ
CCn1c(-c2nonc2N)nc2c(C#CC(C)(C)O)nc(OCCNC)cc21.Cl [GSK949675],Kinases covered,PRKCH,PRKCH
COc1ccc2nc(-c3cccc(C)n3)nc(Nc3ccncc3)c2c1 [GSK204919],Kinases covered,PRKD2,PRKD2
Cc1cccc(-c2nc(Nc3ccncc3)c3ccccc3n2)n1 [GW855857],Kinases covered,PRKD2,PRKD2
same,Kinases covered,PRKD3,PRKD3
CNc1nc(-c2ccc3c(N)n[nH]c3c2)cc(N2C[C@@H](C(=O)Nc3ccccc3)CC[C@H]2C)n1 [GSK2298859],Kinases covered,PRKX,PRKX
COc1cc(N2CCN(C(C)C)CC2)ccc1Nc1nc(Nc2ccc(F)cc2C(=O)NC[C@@H](O)CO)c2cc[nH]c2n1 [GSK1392956A],Kinases covered,PTK2B,PTK2B
